# From PubChem BioAssay
# This excerpt belongs to a sample that is enriched for hits.
# HT1080 IDH1KD tx – HT-1080 IDH1 knockdown cell toxicity (counter line). hit rate 2% among 360,000. Potency, µM (series often up to 46.1 µM), without a hit: at the top dose activity, negative = toxicity, most hits filed as cytotoxic. AID 686971. HT-1080 IDH1 knockdown viability, ATP luminescence, 48 h;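 further: potency means the concentration at half of the fitted maximal effect; 0% = DMSO wells and -100% = cell-free medium wells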
#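 Using the IDH1-knockdown HT-1080 line run in the same batch and compound series as the NT line, viability after 48 h at 37 °C was determined by CellTiter-Glo luminescence and expressed as % activity.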
# HT1080-NT tox – kills 2HG-producing HT-1080-NT fibrosarcoma cells. hit rate 1.6% among 360,000. HT-1080-NT fibrosarcoma viability, CellTiter-Glo ATP luminescence, 48 h. Potency, µM (top dose mostly 46.1 µM), without a hit: at the highest dose activity, negative = less viability, hits mostly cytotoxic. AID 686970;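 further: NT is the 2HG producing partner of a matched IDH1 knockdown line; potency means the concentration at half of the fitted maximal effect; 0% = DMSO-treated cells and -100% = media-only wells without cells; nearly all actives have a fitted effect of over 55% in size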
#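 Compounds were tested in concentration-response format on HT-1080-NT cells for 48 hours at 37 degrees C. Cell viability came from CellTiter-Glo luminescence; curves were classified by r2, response magnitude and activity.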
# TDP1 cell noCPT – qHTS for Inhibitors of human tyrosyl-DNA phosphodiesterase 1 (TDP1): qHTS in cells in absence of CPT | DT40 Tdp1-/- hTDP1 cells, no CPT, ATP luminescence, 48 h | Potency, µM (series often up to 46.2 µM), for the others: at the top dose activity change, negative = growth inhibition, usual class: inhibitors | hit rate 15% among 420,000; further: potency means the concentration at half of the fitted maximal effect; nearly all actives have a fitted effect of over 55% in size
#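 Cells were dispensed at 400 per well, compounds added by pin tool, plates incubated ≥48 hr at 37 °C, then CellTiter-Glo added for 30 min at room temperature before luminescence reading. Line: DT40 Tdp1-/- complemented with hTDP1; camptothecin omitted.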
# IL1B secr inh – inhibitors of inflammasome signaling (IL-1 beta secretion) | hit rate 4.7% among 360,000 | activity change, % at 57.5 µM | THP-1 LPS/ATP IL-1B secretion, AlphaLISA, 16 h; active compounds read low; in the data active means activity change below about -50%; inconclusive means mostly about -30% to -49%
#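 THP-1 cells pretreated 1 hr with compounds (up to 57.5 uM final), then stimulated with LPS (250 ng/mL final) plus ATP (1.25 mM final); secreted IL-1B measured by AlphaLISA after 16 hr, decreased signal indicating inhibition.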
# TDP1 cell CPT – DT40-hTDP1 cell growth loss with CPT | chicken DT40 Tdp1-/-;hTDP1 cells + 20 nM CPT, ATP luminescence, 48 h | Potency, µM (top dose mostly 46.2 µM), without a hit: at the highest dose activity change, negative = growth inhibition, usual class: inhibitors | hit rate 12% among 420,000 | AID 686979; further: potency means the concentration at half of the fitted maximal effect; nearly all actives have a fitted effect of over 55% in size
#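 Chicken DT40 Tdp1-/- cells complemented with human TDP1, 400 cells/well, exposed to compounds plus 20 nM camptothecin for at least 48 h at 37 C; viability read as ATP content by CellTiter-Glo luminescence.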
# ALOX12 inh – inhibitors of human 12S-lipoxygenase ALOX12; purified 12hLO, xylenol orange hydroperoxide absorbance; Potency, µM (doses to about 108 µM), inactives show at the highest dose activity change, negative = inhibition, usual class: inhibitors; hit rate 1.1% among 580,000; further: potency means the concentration at half of the fitted maximal effect
# Target sequence (P18054 whole entry, looked up): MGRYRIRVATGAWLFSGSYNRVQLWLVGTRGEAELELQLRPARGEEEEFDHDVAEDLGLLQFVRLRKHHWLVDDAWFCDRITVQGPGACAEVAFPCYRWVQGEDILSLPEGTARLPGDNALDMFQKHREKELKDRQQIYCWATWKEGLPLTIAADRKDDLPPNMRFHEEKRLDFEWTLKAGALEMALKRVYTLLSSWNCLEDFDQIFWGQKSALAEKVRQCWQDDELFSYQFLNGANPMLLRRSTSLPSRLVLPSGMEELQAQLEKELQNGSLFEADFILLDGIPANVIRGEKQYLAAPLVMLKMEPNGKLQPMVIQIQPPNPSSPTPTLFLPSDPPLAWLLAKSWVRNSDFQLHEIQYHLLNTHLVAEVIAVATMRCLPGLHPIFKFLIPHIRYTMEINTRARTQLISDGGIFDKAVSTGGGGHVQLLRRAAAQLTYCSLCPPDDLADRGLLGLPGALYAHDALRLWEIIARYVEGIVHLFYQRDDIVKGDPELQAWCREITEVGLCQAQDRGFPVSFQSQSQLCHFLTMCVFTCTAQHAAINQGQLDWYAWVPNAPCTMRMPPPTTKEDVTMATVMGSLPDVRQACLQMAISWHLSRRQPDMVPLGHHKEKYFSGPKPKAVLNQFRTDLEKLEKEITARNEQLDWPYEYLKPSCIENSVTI
#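 Purified human 12hLO (150 nM final) in 25 mM Hepes, 0.01% Triton X-100, pH 7.0 was preincubated 15 min at room temperature with compound. Then 40 uM arachidonic acid was added, 30 min. Hydroperoxide was read by Fe-XO absorbance ratio 573/405 nm.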
# * hit, by the source's call; ? = inconclusive; nt = no result given; [ ] = dose if it differs, or a comment. Unless noted, the call rests on the fitted dose curve; in most records, active means well fitted curve in the direction sought with a large enough effect; inconclusive means small, poorly fitted or top-dose-only effect, or another doubt; inactive means no such curve, though single readings can be large; an effect the other way counts as inactive or inconclusive. Unless noted, on the % scale 0 is the no-effect control and ±100 the full control effect.
SMILES,HT1080 IDH1KD tx,HT1080-NT tox,TDP1 cell noCPT,IL1B secr inh,TDP1 cell CPT,ALOX12 inh
OCC#Cc1csc(CN2CCCN(C3CCCCC3)CC2)c1,nt,nt,nt,nt,nt,22%
COc1ccc(NC(=S)NNC(=S)Nc2cccc(C(F)(F)F)c2)cc1,?,-25%,6.5µM*,?,5.8µM*,?
N=c1sccn1CC(=O)Nc1ccccc1Cc1ccccc1,7%,-5%,?,-51*,?,-4%
Cc1ccc(S(=O)(=O)N2CCN(c3ncccn3)CC2)cc1C,-1%,-21%,?,12,5.8µM*,4%
O=S(=O)(CCS(=O)(=O)c1ccccc1)c1ccccc1,?,-1%,-18%,?,-23%,8%
COc1ccc(NS(=O)(=O)c2ccc(N3CCCC3=O)cc2)cn1,18µM*,15µM*,6.5µM*,34,4.6µM*,26%
O=C(c1cccc(Cl)c1)N1CCC(c2nn(-c3ccccc3)c(=O)[nH]2)CC1,nt,nt,nt,nt,nt,-13%
CN(Cc1ccccc1)C(=O)c1cnc(Cc2c[nH]c3ccccc23)c(I)c1,nt,nt,nt,nt,nt,-14%
O=C(Cn1cnc2cc(F)ccc2c1=O)N(C1CC1)C1CCS(=O)(=O)C1 (configuration not stated),nt,nt,nt,nt,nt,-13%
O=C(O)C1CC=CCC1C(=O)Nc1ccc(S(=O)(=O)N2CCCc3ccccc32)cc1 (configuration not stated),5.6µM*,?,?,4,-16%,-26%
O=c1oc2ccc(Cl)cc2cc1-c1nnc(Nc2cccc(C(F)(F)F)c2)s1,8%,-3%,2.6µM*,-7,?,-5%
COc1ccc(/C=C2\SC(=O)N(CCNC(=O)CCS(=O)(=O)c3ccc(C)cc3)C2=O)cc1,-7%,-3%,21µM*,-12,13µM*,-6%
CCOc1ccccc1NC(=O)c1cc(OC(C)=O)cc(OC(C)=O)c1,nt,nt,nt,nt,nt,-19%
O=C(N/N=C/c1ccc(Cl)c([N+](=O)[O-])c1)c1ccc2c(c1)OCCO2,-2%,3%,17%,-15,-16%,-27%
O=C(CN1C(=O)NC2(CCCCC2)C1=O)N1CCN(S(=O)(=O)c2ccc(F)c(F)c2F)CC1,-8%,-1%,?,2,?,0%
O=C(N/N=C/c1cccc(Oc2ccccc2)c1)c1cccs1,nt,nt,nt,nt,nt,20%
Cc1ccc(CN(C)c2nc(-c3cccnc3)nc3ccccc23)o1,-13%,-30%,16µM*,-28,?,17%
NC(=O)OC[C@@H]1[C@H](NC(=O)/C(=N\OCC(=O)O)c2csc(N)n2)C(=O)N1S(=O)(=O)O,nt,nt,-13%,nt,0%,nt
COc1ccc(Cl)cc1NC(=O)CCc1ncc(-c2ccccc2)o1,nt,nt,nt,nt,nt,18%
CCc1ccc(NC(=O)CSc2nccn2-c2ccc(F)cc2)cc1,nt,nt,-18%,nt,?,-4%
O=C(Nc1ccccc1Cl)c1cc(C2CCCN(C(=O)c3cccc(O)c3)C2)on1 (configuration not stated),24%,2%,-27%,14,?,-16%
COP(=O)(OC)OC(C(=O)c1ccccc1)c1ccc(Cl)cc1 (configuration not stated),-2%,-2%,-11%,-14,-7%,-10%
Cc1ccc(-c2nc3cc(NS(=O)(=O)c4ccc(C)cc4)ccc3o2)cc1,?,?,?,15,14µM*,?
CC(C)NC(=O)C1(C)CCN1Cc1ccc(C(F)(F)F)cc1 (configuration not stated),1%,19%,?,2,?,-19%
O=C(Nc1cccc(CNCCc2c[nH]c3ccccc23)c1)c1ccccc1Cl,?,?,18µM*,?,?,?
SMILES,HT1080 IDH1KD tx,HT1080-NT tox,TDP1 cell noCPT,IL1B secr inh,TDP1 cell CPT,ALOX12 inh
O=C1c2ccccc2-c2n[nH]c(=O)c3ccc(N4CCCCC4)c1c23,?,?,9.2µM*,-94*,9.2µM*,7%
COc1cc(OC)cc(C(=O)NC2CCN(CCCOc3ccccc3)CC2)c1,-5%,-7%,-1%,-52*,-6%,0%
O=C(CSc1ncnc2sc(-c3ccccc3)cc12)NC1CCS(=O)(=O)C1 (configuration not stated),2%,2%,15µM*,-66*,-52%,-5%
COc1ccccc1NC(=O)c1cc(-c2ccco2)nc2ccccc12,nt,nt,nt,nt,nt,16µM*
CCCCSc1nnc([C@H](CC(C)C)NC(=O)OC(C)(C)C)o1,0%,3%,?,37,18µM*,-16%
CSc1ncc(Cl)c(C(=O)Nc2nnc(SC/C=C/c3ccccc3)s2)n1,21%,0%,-8%,16,-9%,2%
Cc1cc(NC(=O)CN2C(=O)c3cccnc3Sc3ccccc32)ccc1Br,nt,nt,23µM*,nt,?,1%
COCc1noc([C@@H]2CC(F)(F)CN2C(=O)c2c(C)noc2C)n1,nt,nt,nt,nt,nt,-2%
COc1cccc(C(=O)NC(=S)Nc2ccccc2N2CCCCC2)c1,0%,-11%,?,14,?,40µM*
Cc1cccc(CN2CCNc3cnc(OCc4cccnc4)cc3C2)c1,nt,nt,nt,nt,nt,95%[176 µM]
CCCNC(=O)NC(=O)CN1CCCC1,nt,nt,nt,nt,nt,1%
O=C(CSc1ncnc2ccccc12)NCCc1ccccc1,7%,13%,-8%,-21,-2%,1%
CCCCn1nc(NC(=O)CCC)c2cc3cc(OC)ccc3nc21,-14%,-14%,?,32,-24%,0%
COc1ccc(C(=O)NC(C(=O)NC(C)C)C2CCN(C(=O)c3ccccc3)CC2)cc1 (configuration not stated),nt,nt,nt,nt,nt,42%
COC(=O)[C@@H]1Cc2c([nH]c3ccccc23)[C@H]2C[C@H](NCCNC(C)=O)C[C@@H](c3ccccc3)N21,nt,nt,nt,nt,nt,48%
